Here are results for 36 sequences from article PMC11006913.

What all share (experiment): PBM; 200 nM protein, PBS
Holding throughout (details): dsDNA, one strand shown

Test [1] concerns the target ALX3 (Homo sapiens, UniProt O95076 139-225, N203Q).
The target in test [2] is ALX3 (Homo sapiens, UniProt O95076 139-225).
Test [3] has as its target ALX3 (Homo sapiens, UniProt O95076 139-225, N203S).
Test [4] deals with HOXD13 (Homo sapiens, UniProt P35453 263-343, T313R).
Test [5] addresses HOXD13 (Homo sapiens, UniProt P35453 263-343).
Test [6] deals with ALX3 (Homo sapiens, UniProt O95076 139-225, L168V).
Test [7] addresses ALX3 (Homo sapiens, UniProt O95076 139-225, L168Q).
Another test addresses HOXA2 (Homo sapiens, UniProt O43364 129-215, R185K).
In test [8] the target is HOXD13 (Homo sapiens, UniProt P35453 263-343, T313A).
Test [9] addresses T1, NKX2-6 (Homo sapiens, UniProt A6NCS4 118-204).
T1 sequence: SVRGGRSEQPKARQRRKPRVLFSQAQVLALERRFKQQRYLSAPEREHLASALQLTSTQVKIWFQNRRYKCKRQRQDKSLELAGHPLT

For test [10], the target named is T2, NKX2-6 (Homo sapiens, UniProt A6NCS4 118-204, F151L).
T2 sequence: T1 sequence with F34L

The target of test [11] is VAX1 (Homo sapiens, UniProt Q5SQQ9 86-172).
The target in test [12] is VAX1 (Homo sapiens, UniProt Q5SQQ9 86-172, T142I).
Test [13] concerns the target VAX1 (Homo sapiens, UniProt Q5SQQ9 86-172, K157R).

Changes are numbered by the printed parent chain.

Sequence of ALX3 (Homo sapiens, UniProt O95076 139-225, L168V) (O95076 139-225 L168V): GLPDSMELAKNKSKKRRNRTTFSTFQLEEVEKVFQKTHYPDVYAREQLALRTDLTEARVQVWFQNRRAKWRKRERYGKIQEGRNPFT
Sequence of ALX3 (Homo sapiens, UniProt O95076 139-225, N203Q) (O95076 139-225 N203Q): as the sequence (O95076 139-225 L168V) above, with V30L, N65Q counted along it
Sequence of HOXD13 (Homo sapiens, UniProt P35453 263-343, T313R) (P35453 263-343 T313R): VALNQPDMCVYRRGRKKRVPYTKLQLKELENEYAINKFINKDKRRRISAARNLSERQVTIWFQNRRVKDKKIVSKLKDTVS
Sequence of HOXD13 (Homo sapiens, UniProt P35453 263-343) (P35453 263-343): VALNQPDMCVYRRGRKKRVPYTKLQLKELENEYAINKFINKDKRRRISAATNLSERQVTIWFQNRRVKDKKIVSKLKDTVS
Sequence of ALX3 (Homo sapiens, UniProt O95076 139-225, N203S) (O95076 139-225 N203S): as the sequence (O95076 139-225 L168V) above, with V30L, N65S counted along it
Sequence of HOXD13 (Homo sapiens, UniProt P35453 263-343, T313A) (P35453 263-343 T313A): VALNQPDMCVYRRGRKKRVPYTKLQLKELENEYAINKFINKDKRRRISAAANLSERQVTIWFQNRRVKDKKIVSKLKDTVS
Sequence of ALX3 (Homo sapiens, UniProt O95076 139-225) (O95076 139-225): as the sequence (O95076 139-225 L168V) above, with V30L counted along it
Sequence of ALX3 (Homo sapiens, UniProt O95076 139-225, L168Q) (O95076 139-225 L168Q): as the sequence (O95076 139-225 L168V) above, with V30Q counted along it
Sequence of VAX1 (Homo sapiens, UniProt Q5SQQ9 86-172) (Q5SQQ9 86-172): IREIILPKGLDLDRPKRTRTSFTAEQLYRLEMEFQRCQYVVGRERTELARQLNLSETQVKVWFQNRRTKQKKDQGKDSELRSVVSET
Sequence of VAX1 (Homo sapiens, UniProt Q5SQQ9 86-172, K157R) (Q5SQQ9 86-172 K157R): as the sequence (Q5SQQ9 86-172) above, with K72R counted along it
Sequence of HOXA2 (O43364 129-215 R185K): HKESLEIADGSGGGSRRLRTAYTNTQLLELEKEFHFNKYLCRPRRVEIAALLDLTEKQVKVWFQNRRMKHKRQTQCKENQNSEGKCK
Sequence of VAX1 (Homo sapiens, UniProt Q5SQQ9 86-172, T142I) (Q5SQQ9 86-172 T142I): as the sequence (Q5SQQ9 86-172) above, with T57I counted along it

Consider ATCACAGA, for which the binding signal with ALX3 [1] is 8.15 upbm affinity estimate (log intensity, higher = more binding, comparable within an allelic series); with ALX3 [2], 9.21 upbm affinity estimate (log intensity, higher = more binding, comparable within an allelic series); with ALX3 [3], 8.16 upbm affinity estimate (log intensity, higher = more binding, comparable within an allelic series).
On to TCTATTAA, for which the binding signal with HOXD13 [4] was 10.7 upbm affinity estimate (log intensity, higher = more binding, comparable within an allelic series).
For the sequence TCACTAAA, the binding signal with HOXD13 [4] was 10.1 upbm affinity estimate (log intensity, higher = more binding, comparable within an allelic series); with HOXD13 [5], 10.6 upbm affinity estimate (log intensity, higher = more binding, comparable within an allelic series).
For the sequence CTAACAAC, the binding signal in the test with ALX3 [1] is 8.26 upbm affinity estimate (log intensity, higher = more binding, comparable within an allelic series); in the test with ALX3 [2], 9.15 upbm affinity estimate (log intensity, higher = more binding, comparable within an allelic series); with ALX3 [3] it was 8.24 upbm affinity estimate (log intensity, higher = more binding, comparable within an allelic series).
For the sequence ATATTCAA, the binding signal in the test with ALX3 [1] was 8.33 upbm affinity estimate (log intensity, higher = more binding, comparable within an allelic series); with ALX3 [2], 9.13 upbm affinity estimate (log intensity, higher = more binding, comparable within an allelic series); with ALX3 [6] it was 8.63 upbm affinity estimate (log intensity, higher = more binding, comparable within an allelic series).
As to CCCGAGAG, the binding signal with ALX3 [1] was 7.84 upbm affinity estimate (log intensity, higher = more binding, comparable within an allelic series); with ALX3 [2], 7.81 upbm affinity estimate (log intensity, higher = more binding, comparable within an allelic series); with ALX3 [7], 7.74 upbm affinity estimate (log intensity, higher = more binding, comparable within an allelic series); with ALX3 [6], 7.83 upbm affinity estimate (log intensity, higher = more binding, comparable within an allelic series); with ALX3 [3] it was 7.85 upbm affinity estimate (log intensity, higher = more binding, comparable within an allelic series).
For the sequence CTCGTTAA, the binding signal is 10.7 upbm affinity estimate (log intensity, higher = more binding, comparable within an allelic series) with HOXD13 [4]; 13.1 upbm affinity estimate (log intensity, higher = more binding, comparable within an allelic series) with HOXA2; 12.1 upbm affinity estimate (log intensity, higher = more binding, comparable within an allelic series) with HOXD13 [5]; 12 upbm affinity estimate (log intensity, higher = more binding, comparable within an allelic series) with HOXD13 [8].
In the case of ATTTAAAT, the binding signal with ALX3 [1] was 8.56 upbm affinity estimate (log intensity, higher = more binding, comparable within an allelic series); with ALX3 [3], 8.68 upbm affinity estimate (log intensity, higher = more binding, comparable within an allelic series).
As for AATATTAA, the binding signal with ALX3 [1] is 8.6 upbm affinity estimate (log intensity, higher = more binding, comparable within an allelic series); with ALX3 [3], 8.69 upbm affinity estimate (log intensity, higher = more binding, comparable within an allelic series).
Consider ATTAGTTA, for which the binding signal was 8.55 upbm affinity estimate (log intensity, higher = more binding, comparable within an allelic series) with ALX3 [1] and 8.67 upbm affinity estimate (log intensity, higher = more binding, comparable within an allelic series) in the test with ALX3 [3].
On to CATTTGCC, for which the binding signal is 7.93 upbm affinity estimate (log intensity, higher = more binding, comparable within an allelic series) with ALX3 [1]; 8.86 upbm affinity estimate (log intensity, higher = more binding, comparable within an allelic series) with ALX3 [2]; 7.93 upbm affinity estimate (log intensity, higher = more binding, comparable within an allelic series) with ALX3 [3].
For GATACGAC, the binding signal was 9.91 upbm affinity estimate (log intensity, higher = more binding, comparable within an allelic series) with HOXD13 [4] and 10.3 upbm affinity estimate (log intensity, higher = more binding, comparable within an allelic series) with HOXD13 [5].
With GCATTAGA, the binding signal was 8.11 upbm affinity estimate (log intensity, higher = more binding, comparable within an allelic series) with ALX3 [1]; 9.95 upbm affinity estimate (log intensity, higher = more binding, comparable within an allelic series) with ALX3 [2]; 8.12 upbm affinity estimate (log intensity, higher = more binding, comparable within an allelic series) in the test with ALX3 [3].
In the case of ATAGCAAT, the binding signal with HOXD13 [4] was 10.2 upbm affinity estimate (log intensity, higher = more binding, comparable within an allelic series); in the test with HOXD13 [5] it was 10.7 upbm affinity estimate (log intensity, higher = more binding, comparable within an allelic series).
Take CCTATTAC: the binding signal in the test with ALX3 [1] was 8.28 upbm affinity estimate (log intensity, higher = more binding, comparable within an allelic series); with ALX3 [2], 10.8 upbm affinity estimate (log intensity, higher = more binding, comparable within an allelic series); with ALX3 [3] it was 8.28 upbm affinity estimate (log intensity, higher = more binding, comparable within an allelic series).
For TATAAACA, the binding signal with HOXD13 [4] is 10.7 upbm affinity estimate (log intensity, higher = more binding, comparable within an allelic series).
Turning to CTCATCAA, the binding signal was 8.12 upbm affinity estimate (log intensity, higher = more binding, comparable within an allelic series) in the test with ALX3 [1]; 9.41 upbm affinity estimate (log intensity, higher = more binding, comparable within an allelic series) in the test with ALX3 [2]; 8.16 upbm affinity estimate (log intensity, higher = more binding, comparable within an allelic series) with ALX3 [3].
For the sequence CCCGGCCA, the binding signal with HOXD13 [4] is 9.5 upbm affinity estimate (log intensity, higher = more binding, comparable within an allelic series); with NKX2-6 [9] it was 9.65 upbm affinity estimate (log intensity, higher = more binding, comparable within an allelic series); with HOXD13 [5] it was 9.64 upbm affinity estimate (log intensity, higher = more binding, comparable within an allelic series); with HOXD13 [8], 9.63 upbm affinity estimate (log intensity, higher = more binding, comparable within an allelic series); with NKX2-6 [10], 9.26 upbm affinity estimate (log intensity, higher = more binding, comparable within an allelic series).
For GCCTCCAC, the binding signal in the test with HOXD13 [4] is 9.56 upbm affinity estimate (log intensity, higher = more binding, comparable within an allelic series); with NKX2-6 [9], 9.6 upbm affinity estimate (log intensity, higher = more binding, comparable within an allelic series); with HOXD13 [5] it was 9.59 upbm affinity estimate (log intensity, higher = more binding, comparable within an allelic series); in the test with HOXD13 [8], 9.61 upbm affinity estimate (log intensity, higher = more binding, comparable within an allelic series); with NKX2-6 [10], 9.3 upbm affinity estimate (log intensity, higher = more binding, comparable within an allelic series).
Take TTAACTAA: the binding signal with ALX3 [1] was 8.53 upbm affinity estimate (log intensity, higher = more binding, comparable within an allelic series); with ALX3 [3], 8.65 upbm affinity estimate (log intensity, higher = more binding, comparable within an allelic series).
In the case of CCGCGGAC, the binding signal in the test with ALX3 [1] is 7.74 upbm affinity estimate (log intensity, higher = more binding, comparable within an allelic series); with ALX3 [2], 7.45 upbm affinity estimate (log intensity, higher = more binding, comparable within an allelic series); in the test with ALX3 [7], 7.7 upbm affinity estimate (log intensity, higher = more binding, comparable within an allelic series); in the test with ALX3 [6], 7.67 upbm affinity estimate (log intensity, higher = more binding, comparable within an allelic series); with ALX3 [3], 7.75 upbm affinity estimate (log intensity, higher = more binding, comparable within an allelic series).
For TCGATCGA, the binding signal is 9.65 upbm affinity estimate (log intensity, higher = more binding, comparable within an allelic series) with HOXD13 [4]; 9.44 upbm affinity estimate (log intensity, higher = more binding, comparable within an allelic series) in the test with HOXD13 [5]; 9.58 upbm affinity estimate (log intensity, higher = more binding, comparable within an allelic series) in the test with HOXD13 [8].
With CCCTGGAG, the binding signal with HOXD13 [4] is 9.64 upbm affinity estimate (log intensity, higher = more binding, comparable within an allelic series); in the test with HOXD13 [5], 9.55 upbm affinity estimate (log intensity, higher = more binding, comparable within an allelic series); with HOXD13 [8], 9.78 upbm affinity estimate (log intensity, higher = more binding, comparable within an allelic series).
For the sequence CAATAATC, the binding signal is 10.2 upbm affinity estimate (log intensity, higher = more binding, comparable within an allelic series) with HOXD13 [4]; 11.2 upbm affinity estimate (log intensity, higher = more binding, comparable within an allelic series) with HOXD13 [5]; 11.1 upbm affinity estimate (log intensity, higher = more binding, comparable within an allelic series) with HOXD13 [8].
For the sequence CCCTGACC, the binding signal with HOXD13 [4] is 9.5 upbm affinity estimate (log intensity, higher = more binding, comparable within an allelic series); with HOXD13 [5], 9.5 upbm affinity estimate (log intensity, higher = more binding, comparable within an allelic series); with VAX1 [11], 7.22 upbm affinity estimate (log intensity, higher = more binding, comparable within an allelic series); with HOXD13 [8] it was 9.64 upbm affinity estimate (log intensity, higher = more binding, comparable within an allelic series); with VAX1 [12], 7.35 upbm affinity estimate (log intensity, higher = more binding, comparable within an allelic series); with VAX1 [13] it was 7.27 upbm affinity estimate (log intensity, higher = more binding, comparable within an allelic series).
As for CCGGCCCA, the binding signal with HOXD13 [4] was 9.49 upbm affinity estimate (log intensity, higher = more binding, comparable within an allelic series); with HOXD13 [5] it was 9.55 upbm affinity estimate (log intensity, higher = more binding, comparable within an allelic series); with HOXD13 [8], 9.54 upbm affinity estimate (log intensity, higher = more binding, comparable within an allelic series).
As to AAGGCGAG, the binding signal is 9.65 upbm affinity estimate (log intensity, higher = more binding, comparable within an allelic series) in the test with HOXD13 [4]; 9.72 upbm affinity estimate (log intensity, higher = more binding, comparable within an allelic series) in the test with HOXD13 [5]; 9.78 upbm affinity estimate (log intensity, higher = more binding, comparable within an allelic series) with HOXD13 [8].
In the case of TTGTAAAA, the binding signal in the test with HOXD13 [4] was 10.7 upbm affinity estimate (log intensity, higher = more binding, comparable within an allelic series); with HOXD13 [5], 11.8 upbm affinity estimate (log intensity, higher = more binding, comparable within an allelic series); with HOXD13 [8], 11.6 upbm affinity estimate (log intensity, higher = more binding, comparable within an allelic series).
In the case of ATTCATGG, the binding signal is 10.2 upbm affinity estimate (log intensity, higher = more binding, comparable within an allelic series) in the test with HOXD13 [4] and 10.8 upbm affinity estimate (log intensity, higher = more binding, comparable within an allelic series) with HOXD13 [5].
Take GGCCGGCA: the binding signal is 9.49 upbm affinity estimate (log intensity, higher = more binding, comparable within an allelic series) in the test with HOXD13 [4]; 9.56 upbm affinity estimate (log intensity, higher = more binding, comparable within an allelic series) in the test with HOXD13 [5]; 9.65 upbm affinity estimate (log intensity, higher = more binding, comparable within an allelic series) with HOXD13 [8].
For the sequence CCTCCGCC, the binding signal with HOXD13 [4] was 9.44 upbm affinity estimate (log intensity, higher = more binding, comparable within an allelic series); in the test with HOXD13 [5], 9.44 upbm affinity estimate (log intensity, higher = more binding, comparable within an allelic series); with HOXD13 [8], 9.54 upbm affinity estimate (log intensity, higher = more binding, comparable within an allelic series).
GGGTTGAA: the binding signal is 9.64 upbm affinity estimate (log intensity, higher = more binding, comparable within an allelic series) with HOXD13 [4]; 9.57 upbm affinity estimate (log intensity, higher = more binding, comparable within an allelic series) in the test with HOXD13 [5]; 9.62 upbm affinity estimate (log intensity, higher = more binding, comparable within an allelic series) with HOXD13 [8].
For ATAACACG, the binding signal in the test with HOXD13 [4] is 10.1 upbm affinity estimate (log intensity, higher = more binding, comparable within an allelic series); in the test with HOXD13 [5], 10.7 upbm affinity estimate (log intensity, higher = more binding, comparable within an allelic series).
With CTATAAAG, the binding signal in the test with HOXD13 [4] is 10.8 upbm affinity estimate (log intensity, higher = more binding, comparable within an allelic series); in the test with HOXD13 [5], 11.9 upbm affinity estimate (log intensity, higher = more binding, comparable within an allelic series); with HOXD13 [8] it was 11.6 upbm affinity estimate (log intensity, higher = more binding, comparable within an allelic series).
Take CACCGCCA: the binding signal with HOXD13 [4] was 9.56 upbm affinity estimate (log intensity, higher = more binding, comparable within an allelic series); in the test with HOXD13 [5], 9.65 upbm affinity estimate (log intensity, higher = more binding, comparable within an allelic series); in the test with HOXD13 [8], 9.8 upbm affinity estimate (log intensity, higher = more binding, comparable within an allelic series).
On to AACTTCAT, for which the binding signal was 10.1 upbm affinity estimate (log intensity, higher = more binding, comparable within an allelic series) in the test with HOXD13 [4] and 10.6 upbm affinity estimate (log intensity, higher = more binding, comparable within an allelic series) with HOXD13 [5].
